Reference: PubChem BioAssay (NCI)
Compounds without any hit were thinned out: in the full panel of roughly 83,000, 20% have a hit.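 Single-concentration screen, 48 h exposure, 96-well plates. Endpoint: percent growth. Below 10 = active.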 Values without a mark were called inactive. The source made the active and inactive calls.

tested on: SF-539 CNS; assay: NCI-60 one-dose screen, 48 h (100 = growth as untreated, 0 = no growth, -100 = all killed); settings: 10 µM

| SMILES | growth |
| --- | --- |
| CC(C)N(CCOc1cccc(-c2nc3sccn3c2-c2ccnc(S(C)(=O)=O)n2)c1)C(C)C | 91.9% |
| O=C(CSc1nnc(-c2ccc(Cl)cc2)o1)Nc1ccc(C(=O)/C=C/c2ccc(Cl)cc2)cc1 | 117% |
| CC[C@@H](C(=O)[C@@H](C)[C@@H](O)[C@H](C)[C@@H]1O[C@@H]([C@@H](CC)C(=O)N(CC)CC)CC[C@@H]1C)C1O[C@]2(C=CC(=O)[C@]3(CC[C@@](C)([C@H]4CC[C@](O)(CC)[C@H](C)O4)O3)O2)[C@H](C)C[C@@H]1C (stereo not given in full) | 44.8% |
| COc1ccc(-c2onc(N)c2-c2cc(OC)c3c(c2)OCO3)cc1 | 20.1% |
| CCN(CC)CCOc1cccc2c1C(=O)c1cccc(OCCN(CC)CC)c1C2=O | 37.3% |
| COc1cc(/C=C/c2cc(/C=C/c3ccc(O)c(OC)c3)n(C(=O)Nc3ccc(C)cc3)n2)ccc1O | 5.95% (active) |
| CCOC(=O)c1cc(C(=O)c2ccc(F)cc2F)n2ccccc12 | 95.2% |
| COc1cc2c(cc1NC(=O)C(Cl)Cl)-c1ccc(NC(=O)C(Cl)Cl)cc1C2 | -14.9% (active) |
| COc1ccc(-c2cc(-c3ccccc3)nc(SCCCC(=O)NO)n2)cc1 | 0.299% (active) |
| O=S(=O)(Oc1ccc(-c2ccc3sccc3c2)cc1)c1ccc(F)cc1 | 110% |
| COc1cc(-c2nn(-c3ccc(NC(=O)NCCCNC(=O)c4ccccc4)cc3)cc2-c2ccncc2)ccc1Cl | -10.5% (active) |
| CN(C)CCCOc1ccc(OCCCN(C)C)c2c1C(=O)c1ccccc1C2=O | -1.42% (active) |
| COc1cccc(C2C(C#N)=C(N)Oc3cc(N)ccc32)c1 (stereo not given) | 4.8% (active) |
| COc1cc(/C=C/c2cc(/C=C/c3ccc(O)c(OC)c3)[nH]c(=O)n2)ccc1O | 69% |
| COc1ccc2nc(-c3ccc(Cl)cc3)cc(-c3nnc(SC/C(=N\O)c4ccccc4)n3-c3ccccc3)c2c1 | 103% |
| CCOC(=O)CN(c1sc(C)c(C)c1C(=O)OCC)S(=O)(=O)c1ccc(C)cc1 | 107% |
| COc1ccc(/C=C2/SC(=S)NC2=O)c(OC)c1OC | 83.2% |
| CC(C)(C)OC(=O)N1CCc2c(sc3ncnc(N/N=C/c4ccccc4Br)c23)C1 | 80.6% |
| NC(CSC(c1ccccc1)(c1ccccc1)c1cccc2ccccc12)C(=O)O (stereo not given) | 94.5% |
| CN(C)CCCOc1ccccc1NC1=C(Cl)C(=O)C(Nc2ccccc2OCCCN(C)C)=C(Cl)C1=O | -96.6% (active) |

| SMILES | growth |
| --- | --- |
| NS(=O)(=O)c1ccc(Br)cc1 | 96.3% |
| CN(C)CCCOc1ccc(NC2=C(Cl)C(=O)C(Nc3ccc(OCCCN(C)C)cc3)=C(Cl)C2=O)cc1 | -87.9% (active) |
| COc1ccc(-c2n[nH]nc2-c2cc(OC)c3c(c2OC)OCO3)cc1 | -2.99% (active) |
| C=CCn1c(SCC(=O)Nc2ccc(C(=O)/C=C/c3cc(OC)c(OC)c(OC)c3)cc2)nnc1-c1cc(-c2ccc(Cl)cc2)nc2ccccc12 | 84.3% |
| COc1ccc(C2=Cn3c(CCC(=O)c4nc5ccccc5[nH]4)nnc3SC2)cc1 | 92% |
| CCN1CCN(CCC(=O)Nc2cccc(-n3cc(-c4ccncc4)c(-c4ccc(Cl)c(OC)c4)n3)c2)CC1 | -51.9% (active) |
| N#CCc1csc(Cc2ccccc2)n1 | 104% |
| Cc1[nH]c2ccccc2c1/C=N/Nc1ncnc2sc3c(c12)CCN(CC(=O)OC(C)(C)C)C3 | 62.7% |
| CCCc1cn(CC(=O)Nc2nc3ccccc3s2)nn1 | 99.5% |
| C/C=C/CSC(C)(C)C(=O)NC | 100% |
| Cc1ccc(Cl)cc1NC(=O)CCl | 102% |
| CCOC(=O)c1cc(C(=O)c2ccc(OC)c(OC)c2)n2c1ccc1ccc3cccnc3c12 | 9.16% (active) |
| Cc1c(Cl)cccc1NC(=O)CCCl | 102% |
| Cc1ccc(NCCNCC(C)(C)O)c2c(=O)c3ccc(Cl)cc3sc12 | 69.8% |
| OCC1OC(n2cnc3c(NCc4ccco4)ncnc32)C(O)C1O (stereo not given) | 21.7% |
| NS(=O)(=O)Oc1ccc(NC(=O)C2CCCCCC2)cc1 | 98.3% |
| COc1cc(-c2nn(-c3ccc(NC(=O)NCCNS(=O)(=O)c4ccc(F)cc4)cc3)cc2-c2ccncc2)ccc1Cl | -46.4% (active) |
| NS(=O)(=O)Oc1ccc2c(ccn2C(=O)C23CC4CC(CC(C4)C2)C3)c1 | 103% |
| COc1ccc(-c2cc(-c3ccc(Cl)cc3)nc(SCCCC(=O)NO)n2)cc1 | 4.55% (active) |
| Nc1cc(Br)c(-c2nn3c(CCC(=O)c4nc5ccccc5[nH]4)nnc3s2)c(Br)c1 | 83.4% |

tested on: UACC-257 melanoma; assay: as above; settings: 10 µM

| SMILES | growth |
| --- | --- |
| CC(C)N(CCOc1cccc(-c2nc3sccn3c2-c2ccnc(S(C)(=O)=O)n2)c1)C(C)C | 104% |
| O=C(CSc1nnc(-c2ccc(Cl)cc2)o1)Nc1ccc(C(=O)/C=C/c2ccc(Cl)cc2)cc1 | 98.7% |
| CC[C@@H](C(=O)[C@@H](C)[C@@H](O)[C@H](C)[C@@H]1O[C@@H]([C@@H](CC)C(=O)N(CC)CC)CC[C@@H]1C)C1O[C@]2(C=CC(=O)[C@]3(CC[C@@](C)([C@H]4CC[C@](O)(CC)[C@H](C)O4)O3)O2)[C@H](C)C[C@@H]1C (stereo not given in full) | 19.8% |
| COc1ccc(-c2onc(N)c2-c2cc(OC)c3c(c2)OCO3)cc1 | 47.5% |
| CCN(CC)CCOc1cccc2c1C(=O)c1cccc(OCCN(CC)CC)c1C2=O | 70.7% |
| COc1cc(/C=C/c2cc(/C=C/c3ccc(O)c(OC)c3)n(C(=O)Nc3ccc(C)cc3)n2)ccc1O | 4.8% (active) |
| CCOC(=O)c1cc(C(=O)c2ccc(F)cc2F)n2ccccc12 | 93.4% |
| COc1cc2c(cc1NC(=O)C(Cl)Cl)-c1ccc(NC(=O)C(Cl)Cl)cc1C2 | -13.1% (active) |
| COc1ccc(-c2cc(-c3ccccc3)nc(SCCCC(=O)NO)n2)cc1 | -3.3% (active) |
| O=S(=O)(Oc1ccc(-c2ccc3sccc3c2)cc1)c1ccc(F)cc1 | 106% |
| COc1cc(-c2nn(-c3ccc(NC(=O)NCCCNC(=O)c4ccccc4)cc3)cc2-c2ccncc2)ccc1Cl | 63.3% |
| CN(C)CCCOc1ccc(OCCCN(C)C)c2c1C(=O)c1ccccc1C2=O | 5.21% (active) |
| COc1cccc(C2C(C#N)=C(N)Oc3cc(N)ccc32)c1 (stereo not given) | 47.2% |
| COc1cc(/C=C/c2cc(/C=C/c3ccc(O)c(OC)c3)[nH]c(=O)n2)ccc1O | 62.5% |
| COc1ccc2nc(-c3ccc(Cl)cc3)cc(-c3nnc(SC/C(=N\O)c4ccccc4)n3-c3ccccc3)c2c1 | 72.1% |
| CCOC(=O)CN(c1sc(C)c(C)c1C(=O)OCC)S(=O)(=O)c1ccc(C)cc1 | 98.8% |
| COc1ccc(/C=C2/SC(=S)NC2=O)c(OC)c1OC | 88.9% |
| CC(C)(C)OC(=O)N1CCc2c(sc3ncnc(N/N=C/c4ccccc4Br)c23)C1 | 82.6% |
| NC(CSC(c1ccccc1)(c1ccccc1)c1cccc2ccccc12)C(=O)O (stereo not given) | 103% |
| CN(C)CCCOc1ccccc1NC1=C(Cl)C(=O)C(Nc2ccccc2OCCCN(C)C)=C(Cl)C1=O | -92.9% (active) |

| SMILES | growth |
| --- | --- |
| NS(=O)(=O)c1ccc(Br)cc1 | 88.2% |
| CN(C)CCCOc1ccc(NC2=C(Cl)C(=O)C(Nc3ccc(OCCCN(C)C)cc3)=C(Cl)C2=O)cc1 | -88.2% (active) |
| COc1ccc(-c2n[nH]nc2-c2cc(OC)c3c(c2OC)OCO3)cc1 | 48% |
| C=CCn1c(SCC(=O)Nc2ccc(C(=O)/C=C/c3cc(OC)c(OC)c(OC)c3)cc2)nnc1-c1cc(-c2ccc(Cl)cc2)nc2ccccc12 | 102% |
| COc1ccc(C2=Cn3c(CCC(=O)c4nc5ccccc5[nH]4)nnc3SC2)cc1 | 107% |
| CCN1CCN(CCC(=O)Nc2cccc(-n3cc(-c4ccncc4)c(-c4ccc(Cl)c(OC)c4)n3)c2)CC1 | -85.5% (active) |
| N#CCc1csc(Cc2ccccc2)n1 | 94.5% |
| Cc1[nH]c2ccccc2c1/C=N/Nc1ncnc2sc3c(c12)CCN(CC(=O)OC(C)(C)C)C3 | 63.6% |
| CCCc1cn(CC(=O)Nc2nc3ccccc3s2)nn1 | 106% |
| C/C=C/CSC(C)(C)C(=O)NC | 92.2% |
| Cc1ccc(Cl)cc1NC(=O)CCl | 85.8% |
| CCOC(=O)c1cc(C(=O)c2ccc(OC)c(OC)c2)n2c1ccc1ccc3cccnc3c12 | 51% |
| Cc1c(Cl)cccc1NC(=O)CCCl | 89.2% |
| Cc1ccc(NCCNCC(C)(C)O)c2c(=O)c3ccc(Cl)cc3sc12 | 78.5% |
| OCC1OC(n2cnc3c(NCc4ccco4)ncnc32)C(O)C1O (stereo not given) | 86.4% |
| NS(=O)(=O)Oc1ccc(NC(=O)C2CCCCCC2)cc1 | 100% |
| COc1cc(-c2nn(-c3ccc(NC(=O)NCCNS(=O)(=O)c4ccc(F)cc4)cc3)cc2-c2ccncc2)ccc1Cl | 41.2% |
| NS(=O)(=O)Oc1ccc2c(ccn2C(=O)C23CC4CC(CC(C4)C2)C3)c1 | 102% |
| COc1ccc(-c2cc(-c3ccc(Cl)cc3)nc(SCCCC(=O)NO)n2)cc1 | 3.4% (active) |
| Nc1cc(Br)c(-c2nn3c(CCC(=O)c4nc5ccccc5[nH]4)nnc3s2)c(Br)c1 | 116% |
